# Screening results from PubChem BioAssay.
# Hits are enriched below; roughly 5% of the tested compounds scored in any of these assays.
# SENP8 block-1: inhibitors of human SENP8 protease; AID 2540; Q96LD8; purified SENP8, Z-RLRGG-aminoluciferin cleavage, luminescence; inhibition, % at 10 µM; hit rate 1.2% among 330,000; in the data active = inhibition above about 50%
# Target sequence (Q96LD8 whole entry, looked up): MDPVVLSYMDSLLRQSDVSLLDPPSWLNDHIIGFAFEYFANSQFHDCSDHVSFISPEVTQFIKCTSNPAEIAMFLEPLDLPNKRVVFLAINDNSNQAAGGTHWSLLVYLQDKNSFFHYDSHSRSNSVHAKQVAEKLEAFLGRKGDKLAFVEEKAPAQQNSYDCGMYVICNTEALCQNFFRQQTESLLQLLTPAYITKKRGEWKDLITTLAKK
# AHR activator: activators of human aryl hydrocarbon receptor. P35869. AHR-responsive luciferase reporter cells, luminescence. activation, % at 5 µM. hit rate 2.5% among 320,000. AID 2796; in the data active = activation above about 47%;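 also: 0% = vehicle wells and 100% = reference agonist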
# EBI2 block: EBI2 (human) antagonism; EBI2 beta-arrestin recruitment, luminescence, 7a,25-OHC stimulated; inhibition, % at 5 µM; hit rate 0.81% among 360,000; in the data active = inhibition above about 38%;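 also: enzyme fragment complementation signal reports receptor beta-arrestin coupling in cells; 0% = agonist plus DMSO wells and 100% = wells without agonist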
# Target sequence (P32249 whole entry, looked up, the tested form may be a part): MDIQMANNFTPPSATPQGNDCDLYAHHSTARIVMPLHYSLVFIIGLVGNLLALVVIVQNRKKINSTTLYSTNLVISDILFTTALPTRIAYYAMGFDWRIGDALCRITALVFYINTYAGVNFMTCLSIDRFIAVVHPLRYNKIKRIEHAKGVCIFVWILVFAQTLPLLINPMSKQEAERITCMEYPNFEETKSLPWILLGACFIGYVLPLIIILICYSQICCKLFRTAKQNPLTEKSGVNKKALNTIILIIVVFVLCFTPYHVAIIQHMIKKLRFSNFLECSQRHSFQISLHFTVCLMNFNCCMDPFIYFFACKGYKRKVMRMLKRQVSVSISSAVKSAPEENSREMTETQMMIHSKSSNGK
# SENP6 block: SENP6 protease inhibition | Q9GZR1 | Recombinant SENP6 catalytic domain, aminoluciferin luminescence | inhibition, % at 10 µM | hit rate 1.8% among 330,000;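 active = inhibition above about 50% at the single tested dose, limit read from the data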;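 also: plate controls were DMSO wells with enzyme for no effect and DMSO wells lacking enzyme for full effect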
# SENP8 block-2: blocks human SENP8 cleavage of Nedd8 substrate | Q96LD8 | recombinant SENP8, Nedd8 substrate fluorescence | inhibition, % at 20 µM | hit rate 0.64% among 360,000 | AID 602440; in the data active = inhibition mostly above about 40%, no sharp cut-off; inactive = mostly below about 27%
# SENP7 inh: blocks the human protease SENP7 | Q9BQF6 | recombinant SENP7, Z-RLRGG-aminoluciferin luminescence, 40 min | inhibition, % at 5 µM | hit rate 1.5% among 330,000 | AID 434973;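 active = inhibition above about 50% at the single test dose, limit read from the data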;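 also: plate controls were DMSO with enzyme for no effect and no enzyme buffer wells for full effect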
# SENP8 conf-1: human SENP8 inhibition, confirmed. shares compounds with SENP7 inh. Recombinant SENP8, Z-RLRGG-aminoluciferin luminescence, 60 min. inhibition, % at 12.5 µM. hit rate 40% among 6,200;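 active = mean inhibition across replicates above about 50%, limit read from the data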
# SENP6 confirm: human SENP6 inhibition, confirmed; hit rate 58% among 6,200; recombinant SENP6, Z-RLRGG-aminoluciferin luminescence; AID 488915; inhibition, % at 12.5 µM; shares compounds with SENP7 inh
# SENP7 conf: confirmation of human SENP7 protease inhibitors; shares compounds with SENP7 inh; recombinant SENP7, Z-RLRGG-aminoluciferin luminescence, 40 min; inhibition, % at 12.5 µM; hit rate 69% among 6,200
# Casp3 select: caspase-3 inhibition (SENP selectivity assay) | shares compounds with SENP7 inh | purified caspase-3, Z-DEVD-aminoluciferin luminescence, 60 min | inhibition, % at 12.5 µM | hit rate 60% among 6,200;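 active = mean inhibition above about 50%, limit read from the data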;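 also: plate controls were enzyme with DMSO for no effect and wells without caspase-3 for full effect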
# SENP luc ctr: counter-screen for SENP inhibitors: luminescence interference; shares compounds with SENP7 inh; inhibition, % at 12.5 µM; Pre-incubated SENP8/Z-RLRGG-aminoluciferin, luciferase luminescence interference; hit rate 39% among 6,200;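 active = mean inhibition above about 50% when retested at one dose, limit read from the data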;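 also: plate controls were DMSO wells with completed reaction for no effect and substrate without enzyme for full effect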
# SENP8 conf-2: confirmation of human SENP8 protease inhibitors. purified SENP8, Nedd8-AMC/pro-Nedd8 cleavage fluorescence, 30 min. shares compounds with SENP8 block-2. hit rate 15% among 1,400. inhibition, % at 25 µM. AID 624319; in the data active = inhibition mostly above about 39%, no sharp cut-off; inactive = mostly below about 34%
# EBI2 conf: EBI2 (human) antagonism, single concentration confirmation. hit rate 29% among 2,400. inhibition, % at 5 µM. shares compounds with EBI2 block. EBI2 beta-arrestin luminescence, 7a,25-OHC antagonism;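 active = inhibition of at least 50%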
# EBI2 ag: counter-screen for EBI2 antagonists: EBI2 agonist activity; EBI2-expressing cells, agonist mode, luminescence, 60 min; 0% vehicle, 100% 7α,25-dihydroxycholesterol control; activation, % at 5 µM; 2,400 tested, under 10 active; shares compounds with EBI2 block;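 active = activation of at least 50%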
# bGal counter: counter-screen for EBI2 antagonists: E. coli beta-galactosidase inhibition; shares compounds with EBI2 block; purified beta-galactosidase, luminescent Galacton Star, 15 min; inhibition, % at 5 µM; hit rate 1% among 2,400; AID 652176;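 active = replicate-average signal at least 3 plate SD below neutral wells, shown as high inhibition, flagging enzyme-inhibiting false positives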;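 also: 0% = DMSO wells with enzyme and 100% = wells lacking enzyme; higher means stronger loss of beta-gal luminescence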
# Starred values were filed as active, the others as inactive; i = inactive; x = no result given.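 The calls were made as follows, unless noted: active = mean inhibition above about 50% in the one-dose retest (limit read from the data); inactive = the rest.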
SMILES,SENP8 block-1,AHR activator,EBI2 block,SENP6 block,SENP8 block-2,SENP7 inh,SENP8 conf-2,others
CCCOc1ccc(C(=O)Nc2ccc3c(c2)OCO3)cc1,71*,4,52*,82*,8,89*,x,SENP8 conf-1=14;SENP6 confirm=73*;SENP7 conf=80*;Casp3 select=84*;SENP luc ctr=19;EBI2 conf=20;EBI2 ag=-1;bGal counter=-8
Cc1cc(N2C(=O)Cc3ccccc3C2=O)ccc1C(C)C,23,3,6,47,78*,26,35,
C[n+]1cccc2c(Br)ccc([O-])c21,93*,4,-33,95*,117*,87*,69*,SENP8 conf-1=11;SENP6 confirm=40;SENP7 conf=17;Casp3 select=6;SENP luc ctr=-1
COCCNC(=O)C1CCCN(C(=O)c2ccc(F)c(C)c2)CC1 (stereo unspecified),x,x,-7,x,9,x,x,
Cc1ccc2oc(-c3ccc(NC(=O)CC(C)C)cc3)nc2c1,-3,3,16,-25,-302,-1,x,
NC(=O)CC(NC(=O)c1ccccc1)c1ccc(NC2CCCC2)c([N+](=O)[O-])c1 (stereo unspecified),4,1,0,3,41*,3,24,
Cc1cccc(/C=N/NC(=O)c2cc(-c3cccnc3)nc3c2c(C)nn3-c2ccccc2)c1,-9,8,43*,14,-171,77*,x,SENP8 conf-1=4;SENP6 confirm=-5;SENP7 conf=-5;Casp3 select=-5;SENP luc ctr=-3;EBI2 conf=38;EBI2 ag=-1;bGal counter=-16
Cc1oc(-c2ccccc2F)nc1CS(=O)CC(=O)NCc1ccc(F)cc1 (stereo unspecified),4,1,3,2,2,-4,x,
CCOC(=O)C1=CC[C@@H](c2cccc(Br)c2)N(S(=O)(=O)c2ccc(F)cc2)[C@H]1c1cccc(Cl)c1,x,x,18,x,20,x,x,
Cc1[nH][nH]c(=O)c1C(c1c(C)[nH][nH]c1=O)c1cn(Cc2cccc3ccccc23)c2ccccc12,42,19,7,57*,86*,24,85*,SENP8 conf-1=3;SENP6 confirm=38;SENP7 conf=17;Casp3 select=-1;SENP luc ctr=-4
COc1cccc(/C=N/n2c(=S)n(C)c3ccccc32)c1OC,3,2,36,-2,7,-1,x,
CNC(=O)C1CC(=O)N(CCc2ccc(C)cc2)C1 (stereo unspecified),-5,2,-1,-23,14,-4,x,
CNC(=S)N/N=C/c1ccc(-c2ccc(Cl)c([N+](=O)[O-])c2)o1,14,8,28,14,33*,3,1,
NC(=O)COC(=O)c1ccccc1SCC(=O)NC1CCCCCC1,6,2,-12,6,-2,-3,x,
O=[N+]([O-])c1ccc(C=Nc2ccc(Cl)c([N+](=O)[O-])c2)s1,35,x,-4,50*,76*,21,80*,SENP8 conf-1=5;SENP6 confirm=40;SENP7 conf=22;Casp3 select=4;SENP luc ctr=3
COc1cc(O)c(C=Nc2ccccc2NS(=O)(=O)c2ccc(C)cc2)c(OC)c1,x,x,-3,x,12,x,x,
Cc1c(NC(=O)C(C)OC(=O)c2ccc([N+](=O)[O-])s2)c(=O)n(-c2ccccc2)n1C (stereo unspecified),54*,2,-1,58*,48*,15,73*,SENP8 conf-1=47;SENP6 confirm=79*;SENP7 conf=28;Casp3 select=7;SENP luc ctr=-16
COc1cccc(NC(=O)Nc2ccc(CC(=O)O)cc2)c1,2,-3,2,20,14,8,x,
CN1CCN(c2cc(-c3cc(O)c4ncccc4c3)ccn2)CC1,-2,12,-9,-6,52*,4,48*,
COc1ccc(NC(=O)CSc2nc3c(c(-c4cccs4)c2C#N)CN(C)CC3)cc1OC,40,0,-3,68*,52*,23,1,SENP8 conf-1=-1;SENP6 confirm=2;SENP7 conf=5;Casp3 select=4;SENP luc ctr=0
O=C1C=C(Nc2ccccc2)CC(c2ccccc2)C1 (stereo unspecified),-10,0,12,-27,23,-6,x,
O=C(N/N=C1\C/C(=N\NC(=O)c2ccncc2)c2ccccc21)c1ccncc1,64*,56*,-3,85*,98*,37,95*,SENP8 conf-1=-16;SENP6 confirm=42;SENP7 conf=9;Casp3 select=37;SENP luc ctr=8
COC(=O)c1[nH]c(=O)c2ccccc2c1O,52*,-1,10,64*,41*,17,-32,SENP8 conf-1=-9;SENP6 confirm=13;SENP7 conf=-7;Casp3 select=5;SENP luc ctr=-10
Cc1cccc(N=Cc2c(O)cc(C)oc2=O)c1,-5,0,-13,-12,-7,-4,x,
Cc1cccc(NC(=O)c2cc([N+](=O)[O-])ccc2NC2CCCCC2)c1,1,3,-28,5,26,4,x,
SMILES,SENP8 block-1,AHR activator,EBI2 block,SENP6 block,SENP8 block-2,SENP7 inh,SENP8 conf-2,others
N#C/C(=C1\CCCN1)c1nc2ccccc2c(=O)[nH]1,-10,15,4,-4,9,-2,x,
CCc1ccc(C(O)c2ncc(-c3cccc(F)c3)[nH]2)cc1 (stereo unspecified),x,x,9,x,4,x,x,
COc1ccc(C(=O)C(CCCCC(CN(C)C)C(=O)c2ccc(OC)cc2)CN(C)C)cc1 (stereo unspecified),0,0,-5,-10,42*,-1,12,
NS(=O)(=O)c1ccc(N/N=C/c2cn(-c3ccccc3)nc2-c2ccccc2)c([N+](=O)[O-])c1,2,-1,16,15,54*,-3,6,
CC(C(=O)NCCN1CCOCC1)(c1ccccc1)c1ccccc1,-4,-2,-10,-17,67*,0,6,
Nc1scc2c(C(=O)N/N=C/c3ccc(Cl)cc3)nn(-c3ccccc3)c(=O)c12,25,4,10,50*,69*,9,86*,SENP8 conf-1=21;SENP6 confirm=26;SENP7 conf=18;Casp3 select=24;SENP luc ctr=-3
O=c1[nH]c2cc3c(cc2cc1CN(Cc1nnnn1CC1CCCO1)C1CCCC1)OCO3 (stereo unspecified),1,30,-1,-11,i,6,x,
Cc1ccc(CNC(=O)C2CCC(=O)N(Cc3ccc(Cl)cc3)C2)cc1F (stereo unspecified),-6,x,21,2,-1,-1,x,
Clc1ccc2oc(-c3cccnc3)nc2c1,-10,4,4,24,-22,6,x,
O=c1[nH]nc(CNc2ccc(O)cc2)c2ccccc12,-1,-2,17,10,114*,49,26,
